These results are taken from PubChem BioAssay (NCATS).

Assay [1] can be described thus: Quantitative High-Throughput drug screen in 47 multiple myeloma cell lines against the NCATS MIPE library collection: H1112_PLB cell viability assay (AID 1918967; note: nearly all actives have a fitted effect of over 30% in size; note: potency is the fitted concentration of half-maximal effect). The method in brief:
(§1)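 Myeloma cell lines, 500 cells per well, exposed to MIPE 4.0 library compounds for 48 h at 37C, 5% CO2. Viability from ATP by CellTiter-Glo luminescence; normalised to DMSO (100%) and media-only (0%) wells.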

Assay [2] can be described thus: Quantitative High-Throughput drug screen in 47 multiple myeloma cell lines against the NCATS MIPE library collection: Karpas25_ECACC cell viability assay (AID 1918968; note: nearly all actives have a fitted effect of over 35% in size; note: potency is the fitted concentration of half-maximal effect). The procedure, abridged: as §1
The nature of assay [3]: Quantitative High-Throughput drug screen in 47 multiple myeloma cell lines against the NCATS MIPE library collection: KMS12BM_JCRB cell viability assay (AID 1918971). Note: nearly all actives have a fitted effect of over 35% in size. Note: potency is the fitted concentration of half-maximal effect. The method in brief:
(§2)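 Relative luminescence from CellTiter-Glo served as the viability signal, referenced to DMSO-treated (100%) and cell-free medium (0%) controls. Treatment lasted 48 hours at 37C with 500 cells per well.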

Assay [4] can be described thus: Quantitative High-Throughput drug screen in 47 multiple myeloma cell lines against the NCATS MIPE library collection: KMS12PE_JCRB cell viability assay (AID 1918972). Note: nearly all actives have a fitted effect of over 30% in size. Note: potency is the fitted concentration of half-maximal effect. The procedure, abridged:
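We plated 500 myeloma cells per well, pinned in MIPE 4.0 compounds, and incubated for 48 hours at 37C. ATP was then quantified with CellTiter-Glo, with DMSO and media-only wells defining 100% and 0%.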

Assay [5] is described as follows: Quantitative High-Throughput drug screen in 47 multiple myeloma cell lines against the NCATS MIPE library collection: KMS26_JCRB cell viability assay (AID 1918975). Note: nearly all actives have a fitted effect of over 45% in size. Note: potency is the fitted concentration of half-maximal effect. The method in brief:
as §2

A short description of assay [6]: Quantitative High-Throughput drug screen in 47 multiple myeloma cell lines against the NCATS MIPE library collection: MMM1_PLB cell viability assay (AID 1918976). Note: potency is the fitted concentration of half-maximal effect; nearly all actives have a fitted effect of over 35% in size. The method in brief: (§3)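 Plated at 500 cells per well, myeloma lines received MIPE 4.0 compounds by pin tool. Following 48 h culture at 37 °C, CellTiter-Glo luminescence gave viability relative to DMSO and media-only controls.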

Assay [7] in a line: Quantitative High-Throughput drug screen in 47 multiple myeloma cell lines against the NCATS MIPE library collection: MOLP8_DSMZ cell viability assay (AID 1918977). Note: nearly all actives have a fitted effect of over 45% in size. Note: potency is the fitted concentration of half-maximal effect. The method in brief:
as §3

Assay [8] is described as follows: Quantitative High-Throughput drug screen in 47 multiple myeloma cell lines against the NCATS MIPE library collection: NCIH929_DSMZ cell viability assay (AID 1918978). Note: nearly all actives have a fitted effect of over 35% in size. Note: potency is the fitted concentration of half-maximal effect. The method in brief:
as §3

A short description of assay [9]: Quantitative High-Throughput drug screen in 47 multiple myeloma cell lines against the NCATS MIPE library collection: MM1S_ATCC cell viability assay (AID 1918980). Note: nearly all actives have a fitted effect of over 45% in size. Note: potency is the fitted concentration of half-maximal effect. The method in brief: as §3
A short description of assay [10]: Quantitative High-Throughput drug screen in 47 multiple myeloma cell lines against the NCATS MIPE library collection: MM1R_ATCC cell viability assay (AID 1918981). Note: nearly all actives have a fitted effect of over 35% in size. Note: potency is the fitted concentration of half-maximal effect. The method in brief: as §3
A short description of assay [11]: Quantitative High-Throughput drug screen in 47 multiple myeloma cell lines against the NCATS MIPE library collection: LP1_DSMZ cell viability assay (AID 1918982). Note: nearly all actives have a fitted effect of over 35% in size. Note: potency is the fitted concentration of half-maximal effect. The method in brief:
as §3

The nature of assay [12]: Quantitative High-Throughput drug screen in 47 multiple myeloma cell lines against the NCATS MIPE library collection: KMS28PE_JCRB cell viability assay (AID 1918983). Note: nearly all actives have a fitted effect of over 35% in size. Note: potency is the fitted concentration of half-maximal effect. The method in brief: as §3
Assay [13] can be described thus: Quantitative High-Throughput drug screen in 47 multiple myeloma cell lines against the NCATS MIPE library collection: L363_DSMZ cell viability assay (AID 1918984). Note: nearly all actives have a fitted effect of over 40% in size. Note: potency is the fitted concentration of half-maximal effect. The procedure, abridged: as §3
Assay [14] in a line: Quantitative High-Throughput drug screen in 47 multiple myeloma cell lines against the NCATS MIPE library collection: KMS34_JCRB cell viability assay (AID 1918985). Note: nearly all actives have a fitted effect of over 40% in size. Note: potency is the fitted concentration of half-maximal effect. The method in brief:
as §3

Assay [15] is described as follows: Quantitative High-Throughput drug screen in 47 multiple myeloma cell lines against the NCATS MIPE library collection: OCIMY7_PLB cell viability assay (AID 1918987). Note: nearly all actives have a fitted effect of over 65% in size. Note: potency is the fitted concentration of half-maximal effect. The procedure, abridged: as §3
Assay [16] in a line: Quantitative High-Throughput drug screen in 47 multiple myeloma cell lines against the NCATS MIPE library collection: OCIMY5_PLB cell viability assay (AID 1918988). Note: nearly all actives have a fitted effect of over 65% in size. Note: potency is the fitted concentration of half-maximal effect. The method in brief: as §3
A short description of assay [17]: Quantitative High-Throughput drug screen in 47 multiple myeloma cell lines against the NCATS MIPE library collection: KMS27_JCRB cell viability assay (AID 1918970). Note: nearly all actives have a fitted effect of over 30% in size. Note: potency is the fitted concentration of half-maximal effect. The method in brief:
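Luminescent ATP read-out (CellTiter-Glo, 5 min at room temperature) after 48 h compound exposure of 500 KMS27_JCRB cells per well; DMSO wells define full viability and media-only wells zero.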

A short description of assay [18]: Quantitative High-Throughput drug screen in 47 multiple myeloma cell lines against the NCATS MIPE library collection: KMS20_JCRB cell viability assay (AID 1918973). Note: nearly all actives have a fitted effect of over 45% in size. Note: potency is the fitted concentration of half-maximal effect. The procedure, abridged: as §1
The nature of assay [19]: Quantitative High-Throughput drug screen in 47 multiple myeloma cell lines against the NCATS MIPE library collection: OCIMY1_PLB cell viability assay (AID 1918979). Note: nearly all actives have a fitted effect of over 35% in size. The procedure, abridged:
as §3

Assay [20] can be described thus: Quantitative High-Throughput drug screen in 47 multiple myeloma cell lines against the NCATS MIPE library collection: KMS21BM_JCRB cell viability assay (AID 1918974). Note: potency is the fitted concentration of half-maximal effect. Particulars: ATP luminescence, 48 h; viability: at 45.8 µM (top of the series). The procedure, abridged: as §1

Structures are written as SMILES. Results filed as inconclusive are left out. The source made the active and inactive calls. Calls come from the whole dose curve; as a rule, active = well fitted curve in the direction sought with a large enough effect; inconclusive = small, poorly fitted or top-dose-only effect, or another doubt; inactive = no such curve, though single readings can be large; an effect the other way counts as inactive or inconclusive.

On to `CCc1c2c(nc3ccc(OC(=O)N4CCC(N5CCCCC5)CC4)cc13)-c1cc3c(c(=O)n1C2)COC(=O)[C@]3(O)CC`, for which the Potency was 1.32 µM (active) in assay [1]; 2.64 µM (active) in [2]; 0.264 µM (active) in assay [3]; 0.526 µM (active) in assay [4]; 0.166 µM (active) in assay [5]; 0.935 µM (active) in [6]. The Potency in [7] was 0.148 µM (active); in assay [8], 16.6 µM (active); in assay [9], 1.32 µM (active); in assay [10], 1.05 µM (active); in assay [11] it was 0.59 µM (active); in [12], 1.87 µM (active). In addition, the Potency was 0.0372 µM (active) in assay [13], 1.18 µM (active) in assay [14], 0.296 µM (active) in [15] and 1.48 µM (active) in assay [16].

Consider `CC(=O)CC(c1ccccc1)c1c(O)c2ccccc2oc1=O` (stereo not drawn), for which the Potency result in assay [1], in assay [2], in assay [17], in assay [4], in assay [18] and in assay [5] was “inactive” in each case. For the same compound, the Potency entry in assay [8], in assay [19], in [10], in assay [11], in [12] and in [14] was “inactive” each time. Moreover, in assay [15], the Potency result is “inactive”.

With `CNC(=O)c1cc(Oc2ccc(NC(=O)Nc3ccc(Cl)c(C(F)(F)F)c3)cc2)ccn1`, the Potency in assay [1] is 9.35 µM (active); in [2] it was 6.62 µM (active); in assay [17], 3.32 µM (active); in assay [4] it was 3.72 µM (active); in assay [18], 16.6 µM (active); in assay [6], 16.6 µM (active). Moreover, the Potency in [8] was 10.5 µM (active); in assay [9], 3.72 µM (active); in assay [10], 20.9 µM (active); in assay [11] it was 20.9 µM (active); in [12], 26.4 µM (active); in assay [13] it was 6.62 µM (active). The Potency in assay [14] is 20.9 µM (active); in [15], 3.32 µM (active); in [16] it was 23.5 µM (active).

For `Cc1noc(NS(=O)(=O)c2ccc(N)cc2)c1C`, the Potency result in assay [1], in assay [2], in assay [17], in assay [4], in assay [20] and in [5] was “inactive” each time. For the same compound, the Potency entry in assay [8], in assay [19], in [11], in assay [12] and in assay [16] was “inactive” each time.

Turning to `O=c1cc(O)c(Cl)c[nH]1`, the Potency entry in assay [1], in assay [2], in assay [8], in assay [19], in [11] and in assay [14] was “inactive” each time. Also, the Potency in [17] is 1.66 µM (active); in assay [4], 6.62 µM (active); in assay [20] it was 0.743 µM (active); in [9], 3.72 µM (active); in [13] it was 2.35 µM (active).

With `CC(C)OC(=O)C(C(=O)OC(C)C)=C1SC=CS1`, the Potency result in [1], in assay [2], in [4], in assay [8], in [19] and in assay [13] was “inactive” in each case. Also, the Potency result in assay [15] was “inactive”. Also, the Potency in assay [3] is 14.8 µM (active); in assay [5], 0.003 µM (active). For the same compound, in assay [20], the viability (commonly a read-out of living cells in per cent, often relative to untreated cells) is 403% (active).

As to `NC1(c2ccc(-c3nc4ccn5c(=O)[nH]nc5c4cc3-c3ccccc3)cc2)CCC1`, the Potency is 0.0833 µM (active) in [1]; 5.26 µM (active) in assay [2]; 23.5 µM (active) in assay [3]; 0.296 µM (active) in [4]; 5.26 µM (active) in assay [18]; 14.8 µM (active) in [5]. The Potency in assay [6] is 0.332 µM (active); in [8] it was 0.059 µM (active); in assay [9], 0.662 µM (active); in assay [10] it was 5.26 µM (active); in assay [13], 2.64 µM (active); in [14] it was 9.35 µM (active).

Regarding `COc1ccc2c(c1)c(CC(=O)OCC(=O)O)c(C)n2C(=O)c1ccc(Cl)cc1`, the Potency result in assay [1], in assay [2], in assay [3], in assay [4], in assay [7] and in assay [8] was “inactive” in each case. For the same compound, the Potency entry in [19], in assay [11], in assay [13] and in assay [14] was “inactive” in each case. Besides, in [6], the Potency is 4.18 µM (active).

`CN(CCOc1ccc(CC2SC(=O)NC2=O)cc1)c1ccccn1` (stereo not drawn): the Potency result in assay [1], in assay [2], in [17], in assay [4], in assay [18] and in assay [7] was “inactive” throughout. Further, the Potency result in assay [8], in assay [19], in assay [11], in assay [12] and in assay [14] was “inactive” each time. For the same compound, the values for the Potency in assay [6], in assay [9] and in assay [16] were 14.8 µM (active), 16.6 µM (active) and 1.05 µM (active), respectively.

Turning to `CCOc1cc(N)c(Cl)cc1C(=O)NCC1CN(Cc2ccc(F)cc2)CCO1` (stereo not drawn), the Potency entry in assay [1], in assay [2], in assay [17], in assay [4], in [7] and in [8] was “inactive” each time. The Potency result in assay [19], in assay [10], in [11], in assay [12], in assay [14] and in assay [16] was “inactive” each time.

Take `O=c1oc2c(O)c(O)cc3c(=O)oc4c(O)c(O)cc1c4c23`: the Potency entry in [1], in assay [2], in [17], in assay [4], in assay [8] and in assay [19] was “inactive” in each case. Also, the Potency entry in [10] and in assay [12] was “inactive” throughout.

For the compound `CN1CCN(c2c(F)cc3c(=O)c(C(=O)O)cn4c3c2OCN4C)CC1`, the Potency result in assay [1], in assay [2], in [17], in [4], in assay [8] and in assay [19] was “inactive” in each case. The Potency result in assay [9], in assay [10], in [11], in [12], in [13] and in [14] was “inactive” in each case. Also, the Potency result in assay [16] is “inactive”.

With `O=C(O)c1cc(=O)[nH]c(=O)[nH]1`, the Potency entry in assay [1], in assay [2], in assay [17], in assay [4], in assay [5] and in [8] was “inactive” each time. Further, the Potency result in [9], in assay [10], in assay [11], in assay [13] and in assay [14] was “inactive” in each case. Further, the Potency in assay [12] was 5.9 µM (active).

As to `NS(=O)(=O)c1cc2c(cc1Cl)NC(C(Cl)Cl)NS2(=O)=O` (stereo not drawn), the Potency result in assay [1], in assay [2], in [17], in assay [4], in [18] and in assay [20] was “inactive” throughout. Moreover, the Potency entry in [7], in assay [8], in assay [19], in assay [10], in assay [11] and in [12] was “inactive” throughout. Moreover, the Potency entry in assay [13], in assay [14] and in [16] was “inactive” in each case.

As for `COC(c1ccccc1)(c1ccccc1)[C@H](Oc1nc(C)cc(C)n1)C(=O)O`, the Potency result in assay [1], in [2], in [17], in [4], in assay [5] and in assay [8] was “inactive” each time. Besides, the Potency entry in [19], in [10], in assay [12] and in [14] was “inactive” throughout.
